Source: article PMC12820563, “FoxP3 forms a head-to-head dimer in vivo and stabilizes its multimerization on adjacent microsatellites”
In all, about 16,000 sequences were measured (“rpm ratio (pull-down/input)”: median about 0.94, highest 2% from about 1.7 on). What follows is part of a selection rich in the highest values, with near analogues and random picks from the rest.

Target: T1, MBP-FoxP1dN (Mus musculus, UniProt P58462 326-579)
T1 sequence: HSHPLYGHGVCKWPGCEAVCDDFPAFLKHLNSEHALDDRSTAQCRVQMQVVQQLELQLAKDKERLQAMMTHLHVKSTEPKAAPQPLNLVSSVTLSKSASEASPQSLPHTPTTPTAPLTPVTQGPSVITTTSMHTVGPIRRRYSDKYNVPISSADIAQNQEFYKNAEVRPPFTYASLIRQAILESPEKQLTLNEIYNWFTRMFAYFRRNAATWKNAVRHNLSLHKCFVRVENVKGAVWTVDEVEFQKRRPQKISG
Test: PD-seq (MBP pull-down with sequencing); 20 mM Tris-HCl pH 7.5, 100 mM NaCl, 1.5 mM MgCl2, 0.4 uM protein, 0.1 uM dsDNA library, 30 min, room temperature, amylose pull-down; high values mean tight binding
Conditions: protein: recombinant; tags: His6-MBP; chain copies: 2; dsDNA, one strand shown
Outline: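 A fragment of mouse FoxP3 or FoxP1 without its N-terminus, carrying a His6-MBP tag and produced in E. coli, was combined at 0.4 µM with a 0.1 µM degenerate double-stranded DNA library filled in with Klenow. The mixture sat for 30 min at room temperature in Tris pH 7.5 buffer containing NaCl and MgCl2. Protein–DNA complexes were captured on amylose resin, washed three times, and the DNA was freed with proteinase K, barcoded by PCR and sequenced on Illumina. Binding is expressed as reads-per-million enrichment of pull-down over input, with replicates pooled.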

Row | Sequence | binding signal
1 | GATGATTGTTCTCCCAGCTGATGAATTTTATTACTCGAGTAAACAAATTTTCCTAATCTTTCTGTTCAAGCGCCATCTAC | 1.01 RPM ratio (pull-down/input)
2 | GATGATTGTTCTCCCAGCTGATGAATTTGTGTGATCGAGTAAACAAATTTTCCTAATCTTTCTGTTCAAGCGCCATCTAC | 1.3 RPM ratio (pull-down/input)
3 | GATGATTGTTCTCCCAGCTGATGAATTTCGTTATTCGAGTAAACAAATTTTCCTAATCTTTCTGTTCAAGCGCCATCTAC | 1.01 RPM ratio (pull-down/input)
4 | GATGATTGTTCTCCCAGCTGATGAATTATAAACATCGAGTAAACAAATTTTCCTAATCTTTCTGTTCAAGCGCCATCTAC | 2.42 RPM ratio (pull-down/input)
5 | GATGATTGTTCTCCCAGCTGATGAATTTTATTTCTCGAGTAAACAAATTTTCCTAATCTTTCTGTTCAAGCGCCATCTAC | 1.16 RPM ratio (pull-down/input)
6 | GATGATTGTTCTCCCAGCTGATGAATTTATATTTTCGAGTAAACAAATTTTCCTAATCTTTCTGTTCAAGCGCCATCTAC | 2.37 RPM ratio (pull-down/input)
7 | GATGATTGTTCTCCCAGCTGATGAATTCATGTTATCGAGTAAACAAATTTTCCTAATCTTTCTGTTCAAGCGCCATCTAC | 1.78 RPM ratio (pull-down/input)
8 | GATGATTGTTCTCCCAGCTGATGAATTGTTTCCTTCGAGTAAACAAATTTTCCTAATCTTTCTGTTCAAGCGCCATCTAC | 1.44 RPM ratio (pull-down/input)
9 | GATGATTGTTCTCCCAGCTGATGAATTTATGTTTTCGAGTAAACAAATTTTCCTAATCTTTCTGTTCAAGCGCCATCTAC | 2.76 RPM ratio (pull-down/input)
10 | GATGATTGTTCTCCCAGCTGATGAATTCAACTAGTCGAGTAAACAAATTTTCCTAATCTTTCTGTTCAAGCGCCATCTAC | 0.877 RPM ratio (pull-down/input)
11 | GATGATTGTTCTCCCAGCTGATGAATTGACCATGTCGAGTAAACAAATTTTCCTAATCTTTCTGTTCAAGCGCCATCTAC | 0.875 RPM ratio (pull-down/input)
12 | GATGATTGTTCTCCCAGCTGATGAATTGTTTGTCTCGAGTAAACAAATTTTCCTAATCTTTCTGTTCAAGCGCCATCTAC | 2.6 RPM ratio (pull-down/input)
13 | GATGATTGTTCTCCCAGCTGATGAATTTTTGGTGTCGAGTAAACAAATTTTCCTAATCTTTCTGTTCAAGCGCCATCTAC | 0.926 RPM ratio (pull-down/input)
14 | GATGATTGTTCTCCCAGCTGATGAATTTACCATCTCGAGTAAACAAATTTTCCTAATCTTTCTGTTCAAGCGCCATCTAC | 1.19 RPM ratio (pull-down/input)
15 | GATGATTGTTCTCCCAGCTGATGAATTAGTGTTTTCGAGTAAACAAATTTTCCTAATCTTTCTGTTCAAGCGCCATCTAC | 2.42 RPM ratio (pull-down/input)
16 | GATGATTGTTCTCCCAGCTGATGAATTTCGCATCTCGAGTAAACAAATTTTCCTAATCTTTCTGTTCAAGCGCCATCTAC | 1.21 RPM ratio (pull-down/input)
17 | GATGATTGTTCTCCCAGCTGATGAATTTGGCTATTCGAGTAAACAAATTTTCCTAATCTTTCTGTTCAAGCGCCATCTAC | 0.942 RPM ratio (pull-down/input)
18 | GATGATTGTTCTCCCAGCTGATGAATTAACCTGCTCGAGTAAACAAATTTTCCTAATCTTTCTGTTCAAGCGCCATCTAC | 0.79 RPM ratio (pull-down/input)
19 | GATGATTGTTCTCCCAGCTGATGAATTAAGTCCTTCGAGTAAACAAATTTTCCTAATCTTTCTGTTCAAGCGCCATCTAC | 0.887 RPM ratio (pull-down/input)
20 | GATGATTGTTCTCCCAGCTGATGAATTCCAAGCGTCGAGTAAACAAATTTTCCTAATCTTTCTGTTCAAGCGCCATCTAC | 0.867 RPM ratio (pull-down/input)

Row | Sequence | binding signal
21 | GATGATTGTTCTCCCAGCTGATGAATTTGATATGTCGAGTAAACAAATTTTCCTAATCTTTCTGTTCAAGCGCCATCTAC | 1 RPM ratio (pull-down/input)
22 | GATGATTGTTCTCCCAGCTGATGAATTCAGGCGGTCGAGTAAACAAATTTTCCTAATCTTTCTGTTCAAGCGCCATCTAC | 0.783 RPM ratio (pull-down/input)
23 | GATGATTGTTCTCCCAGCTGATGAATTCAACACATCGAGTAAACAAATTTTCCTAATCTTTCTGTTCAAGCGCCATCTAC | 1.3 RPM ratio (pull-down/input)
24 | GATGATTGTTCTCCCAGCTGATGAATTGTACAAATCGAGTAAACAAATTTTCCTAATCTTTCTGTTCAAGCGCCATCTAC | 1.35 RPM ratio (pull-down/input)
25 | GATGATTGTTCTCCCAGCTGATGAATTGATGCCATCGAGTAAACAAATTTTCCTAATCTTTCTGTTCAAGCGCCATCTAC | 1.39 RPM ratio (pull-down/input)
26 | GATGATTGTTCTCCCAGCTGATGAATTTGTTCTTTCGAGTAAACAAATTTTCCTAATCTTTCTGTTCAAGCGCCATCTAC | 1.3 RPM ratio (pull-down/input)
27 | GATGATTGTTCTCCCAGCTGATGAATTTGCGGACTCGAGTAAACAAATTTTCCTAATCTTTCTGTTCAAGCGCCATCTAC | 0.882 RPM ratio (pull-down/input)
28 | GATGATTGTTCTCCCAGCTGATGAATTTGCATTTTCGAGTAAACAAATTTTCCTAATCTTTCTGTTCAAGCGCCATCTAC | 1.61 RPM ratio (pull-down/input)
29 | GATGATTGTTCTCCCAGCTGATGAATTACTACTGTCGAGTAAACAAATTTTCCTAATCTTTCTGTTCAAGCGCCATCTAC | 1.23 RPM ratio (pull-down/input)
30 | GATGATTGTTCTCCCAGCTGATGAATTTATATCATCGAGTAAACAAATTTTCCTAATCTTTCTGTTCAAGCGCCATCTAC | 1.27 RPM ratio (pull-down/input)
31 | GATGATTGTTCTCCCAGCTGATGAATTTTTGTATTCGAGTAAACAAATTTTCCTAATCTTTCTGTTCAAGCGCCATCTAC | 1.8 RPM ratio (pull-down/input)
32 | GATGATTGTTCTCCCAGCTGATGAATTTGGTATTTCGAGTAAACAAATTTTCCTAATCTTTCTGTTCAAGCGCCATCTAC | 1.07 RPM ratio (pull-down/input)
33 | GATGATTGTTCTCCCAGCTGATGAATTGCTGATGTCGAGTAAACAAATTTTCCTAATCTTTCTGTTCAAGCGCCATCTAC | 1.22 RPM ratio (pull-down/input)
34 | GATGATTGTTCTCCCAGCTGATGAATTCTTTGTGTCGAGTAAACAAATTTTCCTAATCTTTCTGTTCAAGCGCCATCTAC | 1.06 RPM ratio (pull-down/input)
35 | GATGATTGTTCTCCCAGCTGATGAATTAACAACATCGAGTAAACAAATTTTCCTAATCTTTCTGTTCAAGCGCCATCTAC | 2.17 RPM ratio (pull-down/input)
36 | GATGATTGTTCTCCCAGCTGATGAATTGATTGTGTCGAGTAAACAAATTTTCCTAATCTTTCTGTTCAAGCGCCATCTAC | 1.35 RPM ratio (pull-down/input)
37 | GATGATTGTTCTCCCAGCTGATGAATTGTATTTTTCGAGTAAACAAATTTTCCTAATCTTTCTGTTCAAGCGCCATCTAC | 1.8 RPM ratio (pull-down/input)
38 | GATGATTGTTCTCCCAGCTGATGAATTTAGTGAATCGAGTAAACAAATTTTCCTAATCTTTCTGTTCAAGCGCCATCTAC | 0.958 RPM ratio (pull-down/input)
39 | GATGATTGTTCTCCCAGCTGATGAATTGTATTGTTCGAGTAAACAAATTTTCCTAATCTTTCTGTTCAAGCGCCATCTAC | 2.26 RPM ratio (pull-down/input)
40 | GATGATTGTTCTCCCAGCTGATGAATTTATAATATCGAGTAAACAAATTTTCCTAATCTTTCTGTTCAAGCGCCATCTAC | 1.31 RPM ratio (pull-down/input)
